TDP1 cell CPT = DT40-hTDP1 cell growth loss with CPT; chicken DT40 Tdp1-/-;hTDP1 cells + 20 nM CPT, ATP luminescence, 48 h; Potency, µM (doses to about 46.2 µM), inactives show at the highest dose activity change, negative = growth inhibition, actives largely listed as inhibitors; actives 12% (n = 420,000); AID 686979; also: nearly all actives have a fitted effect of over 55% in size
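Cell growth measured by CellTiter-Glo luminescence after a minimum 48 h, 37 C compound exposure with 20 nM CPT in Tdp1-knockout DT40 cells stably expressing hTDP1, seeded 400/well; qHTS titration format.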
HT1080 IDH1KD tx = HT-1080 IDH1 knockdown cell toxicity (counter line); HT-1080 IDH1 knockdown viability, ATP luminescence, 48 h; Potency, µM (titrated, usually from 46.1 µM), for the others: at the top dose activity, negative = toxicity, hits mostly cytotoxic; actives 2% (n = 360,000);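 also: 0% = DMSO wells and -100% = cell-free medium wells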
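Luminescent ATP read-out (CellTiter-Glo, 10 min at room temperature) after 48 h compound exposure at 37 °C gave viability of IDH1-knockdown HT-1080 cells. Activity was normalised to DMSO and cell-free wells, then fitted as concentration-response curves.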
HT1080NT lethal = kills 2HG-producing HT-1080-NT fibrosarcoma cells; actives 1.6% (n = 360,000); Potency, µM (highest dose often 46.1 µM), without a hit: at the highest dose activity, negative = less viability, usual class: cytotoxic; HT-1080-NT fibrosarcoma viability, CellTiter-Glo ATP luminescence, 48 h;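 also: NT is the 2HG producing partner of a matched IDH1 knockdown line; 0% = DMSO-treated cells and -100% = media-only wells without cells; nearly all actives have a fitted effect of over 55% in size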
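Read-out is CellTiter-Glo luminescence after 10 minutes at room temperature, following 48 hours' compound treatment of HT-1080-NT cells (750 cells/well, RPMI, 5% FBS, 37 degrees C).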
KB-3-1 cytotox = KB-3-1 parental cell cytotoxicity; KB-3-1 viability, CellTiter-Glo ATP luminescence, 72 h; Potency, µM (highest dose often 46.1 µM), hits mostly cytotoxic; actives 1.4% (n = 400,000); AID 1347075; also: nearly all actives have a fitted effect of over 60% in size
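Parental KB-3-1 viability, qHTS format: 72 h compound exposure, 37 °C; CellTiter-Glo; media-only wells and DMSO plates as controls; concentration-effect fits on corrected data.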
KB-V1 cytotox = KB-V1 MDR subline cytotoxicity. AID 1347076. Potency, µM (highest dose often 46.1 µM), most hits filed as cytotoxic. actives 3.4% (n = 400,000). KB-V1 MDR cells viability, CellTiter-Glo, 72 h; also: nearly all actives have a fitted effect of over 60% in size
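KB-V1 cells (P-gp-expressing MDR subline of KB-3-1) in phenol-red-free DMEM with 10% FBS were exposed to library compounds over a concentration series for 72 h at 37 degrees C. Viability read by CellTiter-Glo luminescence; concentration-effect curves fitted after normalization.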
DT40 TDP1 no CPT = qHTS for Inhibitors of human tyrosyl-DNA phosphodiesterase 1 (TDP1): qHTS in cells in absence of CPT; DT40 Tdp1-/- hTDP1 cells, no CPT, ATP luminescence, 48 h; actives 15% (n = 420,000); AID 686978, 2013; Potency, µM (doses to about 46.2 µM), for inactives: at the highest dose activity change, negative = growth inhibition, most hits filed as inhibitors; also: nearly all actives have a fitted effect of over 55% in size
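A cellular qHTS used chicken DT40 cells lacking endogenous Tdp1 but carrying stably transfected human TDP1. Compounds were applied without camptothecin, and cell growth kinetics were judged by ATP-dependent luminescence after ≥48 hr.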
* = called active by the depositor; i = inactive; ? = inconclusive; / = no result shown; [ ] = another dose, or the depositor's remark. Only some compounds are listed: those with a hit (about 19% of all), similar ones and a draw of the others. Calls follow the shape of the dose curve; as a rule, active = well fitted curve in the direction sought with a large enough effect; inconclusive = small, poorly fitted or top-dose-only effect, or another doubt; inactive = no such curve, though single readings can be large; an effect the other way counts as inactive or inconclusive. Unless noted, % is scaled to controls: 0 for no effect and ±100 for the full control effect; potency is read from the fitted curve at half-maximal effect.

SMILES | TDP1 cell CPT | HT1080 IDH1KD tx | HT1080NT lethal | KB-3-1 cytotox | KB-V1 cytotox | DT40 TDP1 no CPT
COc1ccccc1C1(O)CCN(C(=O)c2cccs2)CC1 | 1% | -4% | -2% | i | 21µM* | -5%
CC(C)(CNC(=O)C1c2ccccc2-c2ccccc21)N1CCOCC1 | 9% | -5% | -8% | i | i | 2%
Cc1ccc(S(=O)(=O)N2[C@H](CC(=O)c3ccccc3)OC[C@@H]2C(C)C)cc1 | ? | -18% | -17% | ? | ? | ?
COC(=O)N1c2ccccc2C23[C@@H]4CN5CCC[C@]6(CCC12C(O)(C6)C4=O)[C@H]53 | -15%[9.04 µM] | / | / | / | / | -15%[9.04 µM]
Cc1ccc(NC(=O)c2ccccc2)cc1C | 0% | 17% | 5% | i | i | -11%
CCOc1ccccc1NS(=O)(=O)c1ccc2c(c1)CC(C)N2C(=O)C1CCC1 (stereo not drawn) | 23µM* | / | / | ? | ? | 15µM*
Nc1nc(=O)n(C2CCC(CO)O2)cc1F (stereo not drawn) | ? | -7% | 0% | / | i | ?
Brc1cccc[n+]1CCCCCC[n+]1ccccc1Br | ? | / | / | i | i | 18µM*
CC(C)(C)C(=O)OC/C(N)=N/OC(=O)c1ccccc1 | ? | 13% | 11% | i | i | -14%
O=C(CC(c1ccccc1)c1ccccc1)N1CCN(c2ccccn2)CC1 | ? | -11% | -15% | i | ? | 18µM*
Cc1cc(OCC(=O)Nc2ccccc2C)no1 | 0% | 15% | -1%[9.24 µM] | i | i | 7%
O=C(/C=C/c1ccccc1)NC(NC(=S)Nc1ccc(Cl)cc1Cl)C(Cl)(Cl)Cl (stereo not drawn) | 21µM* | ? | -24% | i | ? | 18µM*
COc1ccc(CNC(=O)C2CCN(S(=O)(=O)c3cccnc3)CC2)cc1 | 25% | -2% | -1% | i | i | -5%
COc1ccc(-c2c3c(=O)n(C)c(=O)n(C)c3cn2-c2cccc(N)c2)cc1 | ? | / | / | i | i | 23µM*
CCn1c(=O)c2sccc2n2c(CCCC(=O)N3CCN(c4ccccn4)CC3)nnc12 | ? | 8% | 9% | i | i | ?
COc1cccc2c1ncc1c(-c3ccc(C)cc3)nn(-c3cccc([N+](=O)[O-])c3)c12 | -5% | / | / | i | i | -3%
C=CCC[C@H](Cc1ccc(F)cc1)C(=O)OC[C@H](Cc1c[nH]c2ccccc12)NC(=O)[C@@H](CC=C)CC(=O)N[C@@H](CO)Cc1ccccc1 | 5.8µM* | ? | ? | ? | i | 16µM*
CC1(C)CC(=O)C=C(Nc2cccc(Cl)c2Cl)C1 | -13% | -3% | -4% | i | i | ?
CCCOc1ccc(C2c3c(-c4ccccc4O)n[nH]c3C(=O)N2Cc2ccncc2)cc1OCC (stereo not drawn) | 23µM* | / | / | i | i | -24%
COc1cccc(N2CC(NC(=O)/C=C\c3ccc4c(c3)OCO4)CC2=O)c1 (stereo not drawn) | -15% | / | / | / | / | -28%
CC(C)C(=O)Nc1ccc(-c2nc3ncccc3o2)cc1 | 0% | 8% | 10% | i | i | ?
O=C(CN1C(=O)C(=O)N(Cc2ccccc2)C1=O)Nc1ccc(OC(F)F)cc1 | 5% | 19% | 2% | i | ? | 4%
COc1cccc(CNC(=O)c2c(C)oc3nc(C)nc(N4CCOCC4)c23)c1 | -9% | / | / | / | / | -5%
O=S(=O)(Nc1ccccc1)c1ccc(Oc2ncc(C(F)(F)F)cc2Cl)cc1 | 15µM* | ? | ? | ? | ? | ?
COc1cc(C(=O)NCCCN2CCCC2=O)cc(Br)c1OCc1ccccc1 | ? | 2% | -4%[9.24 µM] | i | i | 18µM*
SMILES | TDP1 cell CPT | HT1080 IDH1KD tx | HT1080NT lethal | KB-3-1 cytotox | KB-V1 cytotox | DT40 TDP1 no CPT
COC(=O)c1ccc(/C=C(\C#N)C(=O)NC(C)c2ccccc2)cc1 (stereo not drawn) | 9.2µM* | ? | ? | ? | i | 10µM*
O=C(Cc1cccc(NC(=O)C2CCCN(C(=O)C3CC3)C2)c1)Nc1cccc(C(=O)N2CCOCC2)c1 (stereo not drawn) | -1% | 5% | 10% | i | i | 5%
CC1CCN(c2nc3c(S(=O)(=O)c4ccccc4)nnn3c3ccsc23)CC1 | -7% | / | / | i | i | -11%
CC(OC(=O)c1n[nH]c2ccccc12)C(=O)Nc1ccccc1[N+](=O)[O-] (stereo not drawn) | ? | 0% | -2% | i | i | 15µM*
CCOc1ccc(NC(=O)N(CCN(C)C)C(C)c2ccncc2)cc1 (stereo not drawn) | -21% | -2% | 0% | i | i | -8%
CCOc1ccc(S(=O)(=O)NCCC(=O)NCCOc2ccccc2)cc1 | 0% | 0% | 4% | i | i | -27%
O=C(CN1CCOCC1)Nc1ccccc1F | -3% | 10% | 11% | i | i | 10%
Cc1c2c(=O)n(-c3nc4ccccc4s3)nc-2cc(O)n1Cc1ccccc1 | 21µM* | -7% | 2% | i | ? | 15µM*
O=[N+]([O-])c1cccc(/C=N/Nc2nc(N3CCCCC3)nc(N3CCCCC3)n2)c1 | ? | 4% | 10% | i | i | ?
CN(C)c1c(Cl)cc(/C=C/c2ccnc3ccccc23)cc1Br | 4.5µM* | / | / | 18µM* | 16µM* | 3.5µM*
CCC(C(=O)Nc1cc(Cl)c(OC)cc1OC)c1ccccc1 (stereo not drawn) | ? | -8% | 0% | i | i | ?
CC(=O)c1ccc(N2CCC(c3cc(-c4ccc(Cl)cc4Cl)n[nH]3)CC2)c([N+](=O)[O-])c1 | 4.1µM* | ? | 14µM* | ? | 15µM* | 6.5µM*
COc1cc(-c2cc(C)c3cccc(OC)c3n2)cc2c1OCCN(C(=O)CCn1nc(C)cc1C)C2 | -15%[9.04 µM] | / | / | / | / | 18µM*
